Test [1] is described as follows: Quantitative High-Throughput drug screen in 47 multiple myeloma cell lines against the NCATS MIPE library collection: KMS28BM_JCRB cell viability assay (AID 1919874). Note: nearly all actives have a fitted effect of over 35% in size. Note: potency is the fitted concentration of half-maximal effect. Put shortly:
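qHTS format: cells plated (500/well), pin-dosed with MIPE 4.0 compounds, kept 48 h at 37 °C. Readout was CellTiter-Glo luminescence, median RLU.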

Test [2] in a line: qHTS for identification of novel therapeutic agents for treatment of microphthalmiaassociated transcription factor (MiT) renal cell carcinoma (RCC) (AID 1963991; calls by dose curve; note: potency is the fitted concentration of half-maximal effect;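 for z-score: curves scaled with 100% = DMSO viability and 0% = empty wells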). As to conditions: CellTiter-Glo, 48 h; for z-score: stronger effect = lower value; for Potency: active = Z-AUC below -0.8 in all three lines. Summed up:
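UOK109/UOK124/UOK145 (TFE3 fusions, three partners); 500 cells/well; MIPE v4.0, 1912 cpds, 11 conc.; 48 h, 37 C; CellTiter-Glo, 15 min RT; lum. Norm.: DMSO 100%, empty 0%.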
In general terms: In qHTS, concentration-response curves come from the screen itself.

A short description of test [3]: qHTS drug screen for cell cycle checkpoint inhibitors in PARPi-resistant BRCA-mutant ovarian cancer cell lines. (AID 1963452; calls by dose curve; note: potency is the fitted concentration of half-maximal effect). As to conditions: PEO1/OlaR viability, CellTiter-Glo luminescence, 96 h; for Z-AUC: stronger effect = lower value. Put shortly: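 PEO1, PEO4 and PEO1/OlaR ovarian cancer cells, 600 per well, exposed 96 h at 37C to a dilution series. Viability read by CellTiter-Glo luminescence, normalized to DMSO and empty wells; activity summarized as Z-AUC.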

Test [4] has as its system 3D7. As to the kind of experiment: qHTS profiling for inhibitors of Plasmodium falciparum proliferation (AID 504749).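 Note: 0% = DMSO vehicle and full inhibition = artemisinin control; nearly all actives have a fitted effect of over 60% in size.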 The note with it: P. falciparum in erythrocytes, SYBR Green DNA, 72 h; series mostly up to 28.7 µM. Put shortly: (§1)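 Quantitative HTS: compounds pinned into medium, infected erythrocytes added (0.3% parasitemia, 2.5% hematocrit), 72 h culture at 37 C under 5% CO2. Saponin/Triton lysis with SYBR Green I, overnight RT, then fluorescence read.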

Test [5] has as its system 7G8. Described as above. As to conditions: P. falciparum in erythrocytes, SYBR Green DNA, 72 h; series mostly up to 28.7 µM. Summed up: as §1
In test [6] the test system is AA1029. The test is described as above. As to conditions: P. falciparum in erythrocytes, SYBR Green DNA, 72 h; series mostly up to 28.7 µM. Put shortly: as §1
For test [7], the system named is AS120. Described as above. The note with it: P. falciparum in erythrocytes, SYBR Green DNA, 72 h; series mostly up to 28.7 µM. Put shortly:
as §1

The test system of test [8] is ATS189. The description is as above. As to conditions: P. falciparum in erythrocytes, SYBR Green DNA, 72 h; series mostly up to 28.7 µM. Put shortly:
as §1

Test [9] has as its system ATS95. The test is described as above. As to conditions: P. falciparum in erythrocytes, SYBR Green DNA, 72 h; series mostly up to 28.7 µM. Put shortly: as §1
Where [10] appears, read: TFE3-RCC UOK109 viability, measured here: UOK109 Z-AUC.
Where [11] appears, read: TFE3-RCC viability, measured here: UOK124 Z-AUC.
Where [12] appears, read: TFE3-RCC viability, measured here: UOK145 Z-AUC.
[13] abbreviates: measured here: PEO1 parental Z-AUC.

Inconclusive results are not listed. Active and inactive are the calls of the source. Unless noted, calls come from the whole dose curve; as a rule, active = well fitted curve in the direction sought with a large enough effect; inconclusive = small, poorly fitted or top-dose-only effect, or another doubt; inactive = no such curve, though single readings can be large; an effect the other way counts as inactive or inconclusive.

Consider `NC(=O)c1ncn([C@@H]2O[C@H](CO)[C@@H](O)[C@@H]2O)c1O`, for which the Potency result in test [1] is “inactive”. The z-score in test [2] (setting [10]) was 0.702; in test [2] (setting [11]) it was 0.298; in [2] (setting [12]), 0.0692.
The like results for `N#CC(=C(O)c1ccc(Cl)cc1Cl)c1nc2cc(Cl)ccc2c(=O)[nH]1` were, in that order, “inactive”, 0.465, 1.29 and 0.266.
The like results for `O=C(O)C=Cc1ccc(Cn2ccnc2)cc1` were, in that order, “inactive”, 0.607, 0.722 and 0.686.
The like results for `CCC[C@H]1C[C@H](C(=O)N[C@@H]([C@@H]2O[C@@H](SC)[C@@H](O)[C@@H](O)[C@@H]2O)[C@H](C)Cl)N(C)C1` were, in that order, “inactive”, 0.606, 0.328 and -0.0561.
With `CC(C)C[C@H](NC(=O)CNC(=O)c1cc(Cl)ccc1Cl)B1OC(=O)CC(CC(=O)O)(C(=O)O)O1` (some centres undefined), the Potency was 52.6 nM (active) in test [1], 43.6 nM (active) in [3] and 83.3 nM (active) in test [2] (TFE3-RCC UOK109 viability). Also, the Z-AUC in [3] (setting [13]) was -3.29; in [3] (measured here: PEO4 Z-AUC) it was -3.23. For the same molecule, the z-score was -1.14 in test [2] (setting [10]), -3.62 in [2] (setting [11]) and -2.91 in test [2] (setting [12]).
Turning to `C#C[C@]1(O)CC[C@@H]2[C@@H]3CCC4=CC(=O)CC[C@@H]4[C@H]3CC[C@@]21CC`, the Potency entry in [1] was “inactive”. Besides, the z-score in [2] (setting [10]) was 0.12; in test [2] (setting [11]) it was -0.0153; in [2] (setting [12]) it was -0.174.
For `COc1cc([C@@H]2c3cc4c(cc3[C@H](O)[C@H]3COC(=O)[C@@H]23)OCO4)cc(OC)c1OC`, the values for the Potency in [1], in test [3] and in [2] (TFE3-RCC UOK109 viability) were 41.8 nM (active), 1230 nM (active) and 83.3 nM (active), respectively. Besides, the Z-AUC was -1.51 in [3] (setting [13]) and -1.58 in test [3] (measured here: PEO4 Z-AUC). Moreover, the results for the z-score in test [2] (setting [10]), in test [2] (setting [11]) and in [2] (setting [12]) were -1.41, -1.77 and -1.2, respectively.
For the molecule `CCN1CCN(C(=O)N[C@H](C(=O)N[C@@H]2C(=O)N3C(C(=O)O)=C(CSc4nnnn4C)CS[C@@H]23)c2ccc(O)cc2)C(=O)C1=O`, in [1], the Potency result is “inactive”. For the same molecule, the z-score is 3.06 in [2] (setting [10]), 1.43 in test [2] (setting [11]) and 2.48 in [2] (setting [12]).
The like results for `CC1(C)[C@H](O[C@H]2O[C@H](C(=O)O)[C@@H](O)[C@H](O)[C@H]2O[C@@H]2O[C@H](C(=O)O)[C@@H](O)[C@H](O)[C@H]2O)CC[C@@]2(C)[C@H]1CC[C@]1(C)[C@H]2C(=O)C=C2[C@H]3C[C@@](C)(C(=O)O)CC[C@]3(C)CC[C@]21C` were, in that order, “inactive”, 0.831, 0.728 and 0.774.
`CNC(=O)Nc1ccc(-c2nc(N3CC4CCC(C3)O4)c3cnn(C4CCC5(CC4)OCCO5)c3n2)cc1`: the Potency in test [1] is 7.4 nM (active); in [2] (TFE3-RCC UOK109 viability) it was 41.8 nM (active). For the same molecule, the Z-AUC in test [3] is -0.248 (inactive); in test [3] (setting [13]), -0.236; in [3] (measured here: PEO4 Z-AUC), -1.02. The z-score in test [2] (setting [10]) is -1.43; in test [2] (setting [11]), -1.26; in test [2] (setting [12]), -2.73.
Regarding `Nc1nc2c(c(=O)[nH]1)N(C=O)[C@H](CNc1ccc(C(=O)N[C@@H](CCC(=O)O)C(=O)O)cc1)CN2`, the Potency result in test [1], in [4], in test [5], in [6], in test [7] and in test [8] was “inactive” each time. Further, the Potency entry in [9] is “inactive”. Besides, the Z-AUC in [3] is 1.12 (inactive); in test [3] (setting [13]) it was 1.3; in [3] (measured here: PEO4 Z-AUC), 1.01.
`O=C(NNC(=O)c1ccc(CNS(=O)(=O)c2ccc(F)c(Cl)c2)cc1)c1ccccc1`: the Potency entry in test [1] is “inactive”. Further, the z-score came out at 0.375 in test [2] (setting [10]), 0.329 in test [2] (setting [11]) and 0.518 in test [2] (setting [12]).
The like results for `CC(=O)OCC(=O)[C@@]12N=C(C)O[C@H]1C[C@H]1[C@@H]3CCC4=CC(=O)C=C[C@]4(C)[C@@H]3[C@@H](O)C[C@@]12C` were, in that order, “inactive”, 0.415, 0.48 and 2.44.
As to `OC[C@@H](O)[C@@H](O)[C@H](O)[C@@H](O)CO`, the Potency entry in test [1] is “inactive”. For the same molecule, the figures for the z-score in test [2] (setting [10]), in test [2] (setting [11]) and in [2] (setting [12]) were 0.602, 0.356 and 0.716, respectively.
The like results for `CC(C)(O)[C@H]1CC[C@@](C)([C@H]2[C@@H](O)C[C@@]3(C)[C@@H]4C[C@H](O[C@@H]5O[C@H](CO)[C@@H](O)[C@H](O)[C@@H]5O)[C@H]5C(C)(C)[C@@H](O[C@@H]6OC[C@@H](O)[C@H](O)[C@@H]6O)CC[C@@]56C[C@@]46CC[C@]23C)O1` were, in that order, “inactive”, 0.913, 0.41 and 0.699.
In the case of `CC(C)C[C@H](NC(=O)[C@@H](NC(=O)c1cccc(-c2ccccc2)n1)[C@@H](C)O)B(O)O`, the results for the Potency in test [1], in test [3] and in test [2] (TFE3-RCC UOK109 viability) were 14.8 nM (active), 60.1 nM (active) and 469 nM (active), respectively. Moreover, the Z-AUC is -2.93 in test [3] (setting [13]) and -3.51 in test [3] (measured here: PEO4 Z-AUC). The results for the z-score in test [2] (setting [10]), in test [2] (setting [11]) and in [2] (setting [12]) were -1.47, -3.68 and -3.39, respectively.
For the molecule `COc1cc2c(Nc3ccc(Cl)c(Cl)c3F)ncnc2cc1OCC1C[C@@H]2CN(C)C[C@H]2C1`, the values for the Potency in test [1] and in [2] (TFE3-RCC UOK109 viability) were 8330 nM (active) and 9350 nM (active), respectively. The z-score in [2] (setting [10]) is -3.52; in [2] (setting [11]) it was -1.85; in test [2] (setting [12]), -1.7.
As to `O=c1c(O)c(-c2ccc(O)c(O)c2)oc2cc(O)ccc12`, the Z-AUC in [3] was 0.12 (inactive); in [3] (setting [13]) it was -0.105; in test [3] (measured here: PEO4 Z-AUC), 0.0271.
With `CC[C@H](CC[C@@H](C)[C@H]1CC[C@H]2[C@@H]3CC=C4C[C@@H](O)CC[C@]4(C)[C@@H]3CC[C@]12C)C(C)C`, the Potency entry in [1] was “inactive”. In addition, the z-score in test [2] (setting [10]) turned out to be 0.368; in test [2] (setting [11]), 0.916; in test [2] (setting [12]) it was 0.197.
For `CC(C)N1[N]C(=C2C=c3cc(O)ccc3=N2)c2c(N)ncnc21`, the Potency in test [1] is 1320 nM (active); in test [2] (TFE3-RCC UOK109 viability) it was 1870 nM (active). Besides, the z-score in test [2] (setting [10]) was -1.06; in test [2] (setting [11]), -1.57; in [2] (setting [12]), -0.805.
In the case of `CC(=O)NC(CS)C(=O)O` (centres undefined), the Potency result in test [1] was “inactive”. The z-score worked out at 0.609 in test [2] (setting [10]), 0.0619 in test [2] (setting [11]) and 0.159 in test [2] (setting [12]).
Regarding `Cc1ccc([N+](=O)[O-])cc1S(=O)(=O)N(C)N=Cc1cnc2ccc(Br)cn12`, the Potency in test [1] and in test [2] (TFE3-RCC UOK109 viability) was 23.5 nM (active) throughout. Also, the results for the z-score in [2] (setting [10]), in [2] (setting [11]) and in test [2] (setting [12]) were -2.11, -3.04 and -2.3, respectively.
As for `COc1ccc2c(c1OC)C(=O)OC2[C@H]1c2c(cc3c(c2OC)OCO3)CCN1C` (some centres undefined), the Potency in test [1] was 20.9 nM (active). Also, the Potency entry in test [4], in [5], in test [6], in test [7], in test [8] and in [9] was “inactive” in each case.

(Values after PubChem BioAssay (NCATS).)
